Results: PubChem BioAssay (NCATS)
Records with an inconclusive call do not appear. The source made the active and inactive calls. Calls come from the whole dose curve; as a rule, active = well fitted cell-killing curve with a large enough effect; inconclusive = small, poorly fitted or top-dose-only effect, or effect the other way; inactive = flat fitted curve, though single readings scatter.

Assays:
Assay in all cases: Primary qHTS to identify gynecologic anti-cancer compounds using libraries of approved drugs and bioactive compounds (AID 1345084); note: nearly all actives have a fitted effect of over 55% in size
C33A = settings: Gynecologic cancer cell panel viability, ATPlite luminescence, 48 h; series mostly up to 57.5 µM
Method in brief: (§1)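 48 h compound exposure at 37 C, 5% CO2; five-point qHTS. ATPlite luminescence readout of cell ATP.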

CASKI = settings: Gynecologic cancer cell panel viability, ATPlite luminescence, 48 h; series mostly up to 57.5 µM
Method in brief: as §1

Es-2 = settings: Gynecologic cancer cell panel viability, ATPlite luminescence, 48 h; series mostly up to 57.5 µM
Method in brief: as §1

HeLa = settings: Gynecologic cancer cell panel viability, ATPlite luminescence, 48 h; series mostly up to 57.5 µM
Method in brief: as §1

Hek293T = settings: Gynecologic cancer cell panel viability, ATPlite luminescence, 48 h, control line for the selectivity index; series mostly up to 57.5 µM
Method in brief: as §1

JEG-3 = settings: Gynecologic cancer cell panel viability, ATPlite luminescence, 48 h; series mostly up to 57.5 µM
Method in brief: as §1

OV90 = settings: Gynecologic cancer cell panel viability, ATPlite luminescence, 48 h; series mostly up to 57.5 µM
Method in brief: as §1

PA-1 = settings: Gynecologic cancer cell panel viability, ATPlite luminescence, 48 h; series mostly up to 57.5 µM
Method in brief: as §1

SKOV3 = settings: Gynecologic cancer cell panel viability, ATPlite luminescence, 48 h; series mostly up to 57.5 µM
Method in brief: as §1

Tov-21-G = settings: Gynecologic cancer cell panel viability, ATPlite luminescence, 48 h; series mostly up to 57.5 µM
Method in brief: as §1

Tov112D = settings: Gynecologic cancer cell panel viability, ATPlite luminescence, 48 h; series mostly up to 57.5 µM
Method in brief: as §1

CAOV3 = settings: Gynecologic cancer cell panel viability, ATPlite luminescence, 48 h; series mostly up to 57.5 µM
Method in brief: as §1
% is set by controls: 0 for no effect and ±100 for the full control effect.

C/C=C(/C)C(=O)O[C@H]1C=C(C)C[C@H](OC(=O)c2ccc(O)cc2)C2[C@](O)(C(C)C)CC[C@@]21C (some centres undefined)
inactive: Potency (C33A) | Potency (CASKI) | Potency (Es-2) | Potency (HeLa) | Potency (Hek293T) | Potency (JEG-3) | Potency (OV90) | Potency (PA-1) | Potency (SKOV3) | Potency (Tov-21-G) | Potency (Tov112D)

COC1CC(OC2CCC3(C)C(=CCC4C3CCC3(C)C(C(C)O)CCC43O)C2)OC(C)C1OC1OC(C)C(OC2OC(COC3OC(COC4OC(CO)C(O)C(O)C4O)C(O)C(O)C3O)C(O)C(O)C2O)C(OC)C1O (centres undefined)
inactive: activity change, negative = cytotoxicity (C33A) 3.94% [at 11.6 µM] | activity change, negative = cytotoxicity (CASKI) 16.9% [at 11.6 µM] | activity change, negative = cytotoxicity (Es-2) 1.08% [at 11.6 µM] | activity change, negative = cytotoxicity (HeLa) -2.66% [at 11.6 µM] | activity change, negative = cytotoxicity (Hek293T) -3% [at 11.6 µM] | activity change, negative = cytotoxicity (JEG-3) -1.13% [at 11.6 µM] | activity change, negative = cytotoxicity (OV90) 3.31% [at 11.6 µM] | activity change, negative = cytotoxicity (PA-1) 5.02% [at 11.6 µM] | activity change, negative = cytotoxicity (SKOV3) 0% [at 11.6 µM] | activity change, negative = cytotoxicity (Tov-21-G) -5.94% [at 11.6 µM] | activity change, negative = cytotoxicity (Tov112D) -0.956% [at 11.6 µM]

C=C1CC[C@H]2[C@@](C)(CCC(O)[C@@]2(C)CO)[C@@H]1C/C=C(/C(=O)O)C(O)CO (some centres undefined)
inactive: Potency (C33A) | Potency (CAOV3) | Potency (Es-2) | Potency (HeLa) | Potency (Hek293T) | Potency (JEG-3) | Potency (OV90) | Potency (PA-1) | Potency (SKOV3) | Potency (Tov-21-G) | Potency (Tov112D)

CCOC(=O)c1ccnc(CNCC(=O)N(CC)CCN(C)C)c1
inactive: Potency (C33A) | Potency (CASKI) | Potency (Es-2) | Potency (HeLa) | Potency (Hek293T) | Potency (JEG-3) | Potency (OV90) | Potency (PA-1) | Potency (SKOV3) | Potency (Tov-21-G) | Potency (Tov112D)

C=C1CCC2[C@@](C)(C=O)CCC[C@]2(C)[C@H]1CC/C(C)=C/CO (some centres undefined)
inactive: Potency (C33A) | Potency (CASKI) | Potency (Es-2) | Potency (HeLa) | Potency (Hek293T) | Potency (JEG-3) | Potency (OV90) | Potency (PA-1) | Potency (SKOV3) | Potency (Tov-21-G) | Potency (Tov112D)

C=C1CC2(C(=O)O)CC1CCC2C1(C)CCCC2(C)C(=O)OC(O)C21 (centres undefined)
inactive: Potency (C33A) | Potency (CAOV3) | Potency (Es-2) | Potency (HeLa) | Potency (Hek293T) | Potency (JEG-3) | Potency (OV90) | Potency (PA-1) | Potency (SKOV3) | Potency (Tov-21-G) | Potency (Tov112D)

O=C(c1ccc(C#Cc2cccc(F)c2)cn1)N1CC2CC2C1 (centres undefined)
inactive: Potency (C33A) | Potency (CASKI) | Potency (Es-2) | Potency (HeLa) | Potency (Hek293T) | Potency (JEG-3) | Potency (OV90) | Potency (PA-1) | Potency (SKOV3) | Potency (Tov-21-G) | Potency (Tov112D)

COC(=O)C1=CO[C@@H](O[C@@H]2O[C@H](CO[C@@H]3O[C@H](COC(=O)/C=C/c4ccc(O)cc4)[C@@H](O)[C@H](O)[C@H]3O)[C@@H](O)[C@H](O)[C@H]2O)[C@@H]2C(CO)=CC[C@H]12
inactive: Potency (C33A) | Potency (CASKI) | Potency (Es-2) | Potency (HeLa) | Potency (Hek293T) | Potency (JEG-3) | Potency (OV90) | Potency (PA-1) | Potency (SKOV3) | Potency (Tov-21-G) | Potency (Tov112D)

CC(C)Nc1cc(-c2c[nH]c(C(=O)N[C@H](CO)c3cccc(Cl)c3)c2)c(Cl)cn1
inactive: Potency (C33A) | Potency (CAOV3) | Potency (CASKI) | Potency (HeLa) | Potency (Hek293T) | Potency (JEG-3) | Potency (SKOV3) | Potency (Tov112D)

O=C(O)C[C@@H](NC(=O)c1cc(-c2ccc(-c3ccncc3)cc2)cs1)c1ccccc1
inactive: Potency (C33A) | Potency (CAOV3) | Potency (CASKI) | Potency (HeLa) | Potency (Hek293T) | Potency (JEG-3) | Potency (OV90) | Potency (PA-1) | Potency (SKOV3) | Potency (Tov112D)

C=C1CC[C@H]2[C@@](C)(CCC[C@@]2(C)C(=O)O)[C@@H]1CCC(C)CCO (some centres undefined)
inactive: Potency (C33A) | Potency (CASKI) | Potency (Es-2) | Potency (HeLa) | Potency (Hek293T) | Potency (JEG-3) | Potency (OV90) | Potency (PA-1) | Potency (SKOV3) | Potency (Tov-21-G) | Potency (Tov112D)

Oc1ccc([C@H]2COc3cc(O)ccc3C2)cc1
inactive: Potency (C33A) | Potency (CAOV3) | Potency (CASKI) | Potency (Es-2) | Potency (Hek293T) | Potency (JEG-3) | Potency (OV90) | Potency (PA-1) | Potency (SKOV3) | Potency (Tov-21-G) | Potency (Tov112D)

COC1CC(=O)C23C(=O)NC(CC(C)C)C2C(C)C(C)=CC3/C=C(\C)CCC1O (centres undefined)
inactive: Potency (C33A) | Potency (CAOV3) | Potency (CASKI) | Potency (Es-2) | Potency (HeLa) | Potency (JEG-3) | Potency (OV90) | Potency (PA-1) | Potency (SKOV3) | Potency (Tov-21-G) | Potency (Tov112D)
